Positions count from the first letter of the chain named.
What was measured:
Test in all cases: protein-binding microarray (PBM); PBM: ~300 nM protein, 6 mM HEPES pH 7.8, 80 mM KCl, 0.5 mM EDTA, 0.5 mM EGTA, 6% glycerol, 35 ng/ul poly-dIdC, 1% milk, 1 h, room temperature; Ap Aiptasia and Nv Nematostella (sea anemones) / Co Capsaspora / Aq Amphimedon (sponge) / Dm Drosophila / Hu human; RHD is the Rel homology domain; high values mean tight binding
Conditions in all cases: dsDNA, one strand shown
[1] = molecular target: T1, GST-Ap-NF-kB RHD (Exaiptasia pallida (Aiptasia), UniProt A0A913YAJ5 2-422)
T1 sequence: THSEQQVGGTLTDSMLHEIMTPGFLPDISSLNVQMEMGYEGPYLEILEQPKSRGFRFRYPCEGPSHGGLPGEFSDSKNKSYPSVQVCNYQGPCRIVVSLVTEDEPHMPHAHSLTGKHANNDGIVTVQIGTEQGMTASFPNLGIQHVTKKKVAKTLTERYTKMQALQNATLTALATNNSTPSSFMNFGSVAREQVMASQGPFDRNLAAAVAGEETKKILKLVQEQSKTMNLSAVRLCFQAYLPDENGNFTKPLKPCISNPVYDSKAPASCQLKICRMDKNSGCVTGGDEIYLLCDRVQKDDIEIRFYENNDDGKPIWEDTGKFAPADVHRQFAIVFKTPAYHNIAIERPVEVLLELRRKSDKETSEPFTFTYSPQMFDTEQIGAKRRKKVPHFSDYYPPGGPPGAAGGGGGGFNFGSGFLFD

[2] = molecular target: T2, GST-Nv-NF-kB (Cys allele) (Nematostella vectensis, UniProt E5G601 2-411)
T2 sequence: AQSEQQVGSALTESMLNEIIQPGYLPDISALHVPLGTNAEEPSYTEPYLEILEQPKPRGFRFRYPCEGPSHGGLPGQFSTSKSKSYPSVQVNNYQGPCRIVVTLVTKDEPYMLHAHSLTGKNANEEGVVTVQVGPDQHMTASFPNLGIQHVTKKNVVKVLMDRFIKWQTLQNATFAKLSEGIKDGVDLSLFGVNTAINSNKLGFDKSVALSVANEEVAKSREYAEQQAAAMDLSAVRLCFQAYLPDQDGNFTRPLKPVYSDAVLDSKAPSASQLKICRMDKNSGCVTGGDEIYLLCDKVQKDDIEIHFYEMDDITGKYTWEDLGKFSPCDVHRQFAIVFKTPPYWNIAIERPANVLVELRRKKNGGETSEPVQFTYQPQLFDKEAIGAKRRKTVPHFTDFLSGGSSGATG

[3] = molecular target: T3, GST-Dm-Relish (Drosophila melanogaster, UniProt Q94527 99-473)
T3 sequence: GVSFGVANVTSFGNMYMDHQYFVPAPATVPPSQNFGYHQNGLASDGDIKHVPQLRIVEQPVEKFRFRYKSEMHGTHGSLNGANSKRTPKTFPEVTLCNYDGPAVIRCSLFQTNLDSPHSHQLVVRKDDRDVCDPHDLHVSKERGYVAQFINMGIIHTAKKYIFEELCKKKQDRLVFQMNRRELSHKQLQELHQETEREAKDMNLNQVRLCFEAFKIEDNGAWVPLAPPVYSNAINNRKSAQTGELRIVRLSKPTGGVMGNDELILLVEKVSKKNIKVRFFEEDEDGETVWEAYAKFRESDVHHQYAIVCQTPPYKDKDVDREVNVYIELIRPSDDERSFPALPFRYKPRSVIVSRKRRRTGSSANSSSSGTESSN

[4] = molecular target: T4, GST-Aq-NF-kB (Amphimedon queenslandica, UniProt A9Y5G7 2-389)
T4 sequence: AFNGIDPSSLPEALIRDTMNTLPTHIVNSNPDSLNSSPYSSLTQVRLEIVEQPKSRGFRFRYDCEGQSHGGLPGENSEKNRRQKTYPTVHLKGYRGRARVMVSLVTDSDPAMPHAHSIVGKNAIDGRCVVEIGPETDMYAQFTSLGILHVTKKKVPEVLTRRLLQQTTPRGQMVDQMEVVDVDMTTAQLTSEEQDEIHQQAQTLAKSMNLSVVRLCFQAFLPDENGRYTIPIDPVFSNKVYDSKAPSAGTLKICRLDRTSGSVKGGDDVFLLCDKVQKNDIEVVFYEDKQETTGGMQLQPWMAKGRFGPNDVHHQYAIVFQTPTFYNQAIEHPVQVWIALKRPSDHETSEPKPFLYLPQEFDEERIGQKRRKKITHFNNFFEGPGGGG

[5] = molecular target: T5, GST-Co-NF-kB (Capsaspora owczarzaki, UniProt F1ARL5 200-546)
T5 sequence: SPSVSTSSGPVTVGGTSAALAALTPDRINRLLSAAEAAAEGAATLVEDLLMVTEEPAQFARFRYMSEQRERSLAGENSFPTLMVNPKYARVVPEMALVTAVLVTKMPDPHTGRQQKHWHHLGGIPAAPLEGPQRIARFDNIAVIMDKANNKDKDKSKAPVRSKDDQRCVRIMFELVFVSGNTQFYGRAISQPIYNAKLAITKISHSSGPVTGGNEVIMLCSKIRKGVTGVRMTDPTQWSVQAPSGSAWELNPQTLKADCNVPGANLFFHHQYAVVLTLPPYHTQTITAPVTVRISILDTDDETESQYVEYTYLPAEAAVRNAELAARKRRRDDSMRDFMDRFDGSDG

[6] = molecular target: T6, GST-Nv-NF-kB (Ser allele) (Nematostella vectensis, UniProt A7UNT2 2-411)
T6 sequence: T2 sequence with Q21R, C66S, S207N, E215Q, V217A, E225K, A268E, D399E

Sequence	binding signal [1] [z-score]	binding signal [2] [z-score]	binding signal [3] [z-score]	binding signal [4] [z-score]	binding signal [5] [z-score]	binding signal [6] [z-score]
CCGATTAACATCAGGAGGCCCCCTGATGTTAATCGGGTCTTGATTCGCTTGACGCTGCTG	4.97	2.51	2.71	5.1		
CCGATTAACATCAGGGATATCCATGATGTTAATCGGGTCTTGATTCGCTTGACGCTGCTG	1.84	1.09	2.52	2.44		
CCGATTAACATCAGGGCTTTACCTGATGTTAATCGGGTCTTGATTCGCTTGACGCTGCTG	1.07	2.29	5.69	3.97		
CCGATTAACATCAGGAATTACCATGATGTTAATCGGGTCTTGATTCGCTTGACGCTGCTG	1.03	1.38	4.62	3		
CCGATTAACATCAGGAATGTCCCTGATGTTAATCGGGTCTTGATTCGCTTGACGCTGCTG	3.06	5.35	3.4	6.41		
CCGATTAACATCAGGACAATCCCTGATGTTAATCGGGTCTTGATTCGCTTGACGCTGCTG	2.22	2.68	2.5	5.09		
CCGATTAACATCAGGGGGGGGAATGATGTTAATCGGGTCTTGATTCGCTTGACGCTGCTG	7.86		5.27	5.65	8.84	
CCGATTAACATCAGGCAACCCCATGATGTTAATCGGGTCTTGATTCGCTTGACGCTGCTG	1.67		2.62	1.4	1.23	
CCGATTAACATCAACCCCCCCCGTGATGTTAATCGGGTCTTGATTCGCTTGACGCTGCTG	5.8		6.51	4.08	6.25	2.64
CCGATTAACATCAGGTGTTCCCATGATGTTAATCGGGTCTTGATTCGCTTGACGCTGCTG	1.43		5.22	2.04	1.45	
CCGATTAACATCAGGGGGGGGGATGATGTTAATCGGGTCTTGATTCGCTTGACGCTGCTG	6.37		5.78	5.02	7.03	
CCGATTAACATCACGGGGGGGGATGATGTTAATCGGGTCTTGATTCGCTTGACGCTGCTG	6.27		5.35	5.29	7.62	5.38
CCGATTAACATCAAGGGGGGGAGTGATGTTAATCGGGTCTTGATTCGCTTGACGCTGCTG	4.51		3.56	4.43	7.82	
CCGATTAACATCACTCCCCCCCATGATGTTAATCGGGTCTTGATTCGCTTGACGCTGCTG	5.11		3.23	4.01	6.71	3.12
CCGATTAACATCACCCCCCCTGATGATGTTAATCGGGTCTTGATTCGCTTGACGCTGCTG	4.83		4.63	4.51	5.83	3.09

Source: publication PMC5700166
